The values that follow come from PubChem BioAssay (EPA / NIEHS).

Molecules are shown by their SMILES. Calls of active or inactive are those of the source. The calls were made as follows: active = hit-call score of the fitted dose curve at least 0.9, where 1 is the maximum; inactive = score below 0.9.

A short description of the experiment: BSK_BT_PBMCCytotoxicity: PBMC Cytotoxicity Assessment in the BioMAP Diversity Plus: BT Assay (AID 2284225). Conditions: primary human B cells with PBMC. How it is done: BSK_BT is a cell-based, multiplexed-readout assay that uses B cell and peripheral blood mononuclear cells, a human vascular primary cell co-culture, with measurements taken at 24 hours after chemical dosing in a microplate: 96-well plate.BSK_BT_PBMCCytotoxicity is an assay component measured in the BSK_BT assay. It measures dehydrogenase activity, a form of viability reporter, as detected with fluorescence intensity signals by Alamar Blue Reduction technology.Data from the assay component BSK_BT_PBMCCytotoxicity was analyzed at the endpoint, BSK_BT_PBMCCytotoxicity, in the positive analysis fitting direction relative to DMSO as the negative control and baseline of activity. Using a type of viability reporter, gain or loss-of-signal activity can be used to understand cellular changes in viability. To generalize the intended target to other relatable targets, this assay endpoint is annotated to the 'cell cycle' intended target family, where the subfamily is 'cytotoxicity'.
The levels of cell surface (or secreted, indicated by the prefix "s") biomarker endpoints were measured by ELISA. Overt cytotoxicity to cells in confluent adherent cultures (all systems other than the BT system) was assessed by measuring total protein levels using sulforhodamine B (SRB) staining in parallel cultures at the time of biomarker measurements, indicated as SRB endpoints. For proliferation assays for adherent cell types, individual cell types are cultured at sub-confluence and relative cell numbers quantified by SRB staining at time points optimized for each system (48 h: 3C and CASM3C systems; 72 h: BT and HDF3CGF systems; 96 h: SAg system). SRB was performed by staining cells with 0.1% SRB after fixation with 10% TCA and reading wells at 560 nm.Viability and proliferation of PBMC (T cells) was quantified by Alamar Blue reduction for the SAg and BT systems. For PBMC viability (referred to as PBMC Cytotoxicity within the assay endpoint names), cells were plated (75,000/well in a 96-well plate) and then chemical samples added for 1 h before addition of activators, SEB and TSST-1 (20 ng/mL final concentration each). Cells were incubated for 90 h. Then, Alamar Blue (20 uL/well) (Invitrogen, Cat DAL1100) was added for 6 h, and the plates were read with a fluorescence microplate reader at 546/580 nm (excitation/emission). For PBMC proliferation, cells were plated and activated as above but incubated for only 16 h prior to addition of Alamar Blue. Plates were read after 6 h.
`COP(=S)(OC)Oc1c(Cl)cc(C)cc1Cl`: the AC50 was 14.5 µM (active). As to `Oc1c(I)cc(I)cc1I`, the result was inactive. For `CCOP(=S)(OCC)SCCS(=O)(=O)CC`, the result was inactive. On to `ClC(Cl)=C(Cl)C(Cl)=C(Cl)Cl`, for which the AC50 was 11.1 µM (active). With `Nc1ccc(-c2ccc(N)c(Cl)c2)cc1Cl`, the outcome was inactive. On the same count and under the same terms, for `NC(=S)Nc1ccccc1` the value was “inactive”; for `O=C(O)C(F)(F)C(F)(F)C(F)(F)C(F)(F)C(F)(F)C(F)(F)F`, “inactive”. On the same count and under the same terms, to `CC(C)c1ccc(CO)cc1` belongs “inactive”; to `Nc1ncc([N+](=O)[O-])s1`, “inactive”.

Regarding `BrCCBr`, the result was inactive. Consider `ClC1=C(Cl)[C@]2(Cl)[C@H]3[C@H]([C@H]4C=C[C@H]3C4)[C@@]1(Cl)C2(Cl)Cl`, for which the AC50 is 30.5 µM (active). Take `O=S(=O)(c1ccc(Cl)cc1)c1ccc(Cl)cc1`: the outcome was inactive. For `COP(=S)(OC)Oc1ccc(Sc2ccc(OP(=S)(OC)OC)cc2)cc1`, the result was inactive.

Turning to `COP(=S)(OC)Oc1cc(Cl)c(Cl)cc1Cl`, the outcome was inactive. As for `O=[N+]([O-])c1ccc2c3c(cccc13)CC2`, the result was inactive. On the same count and under the same terms, for `OCc1ccco1` the value was “inactive”. The same measure, in the same setting: to `COP(=S)(OC)Oc1ccc(S(=O)(=O)N(C)C)cc1` belongs “inactive”. As for `CC(=O)C(Cl)C(=O)N(C)C` (stereo unspecified), the AC50 is 20 µM (active). Turning to `O=C(O)C(F)(F)C(F)(F)C(F)(F)C(F)(F)C(F)(F)C(F)(F)C(F)(F)C(F)(F)C(F)(F)C(F)(F)F`, the result was inactive. For the molecule `O=C(OC1CCCCC1)c1ccccc1C(=O)OC1CCCCC1`, the AC50 was 34.8 µM (active). Consider `Nc1cccc2ccccc12`, for which the outcome was inactive. On to `CCSC(C)CC1CC(=O)C(C(CC)=NOC/C=C/Cl)=C(O)C1` (stereo unspecified), for which the outcome was inactive. For `CCCCCCCCC(=O)NCc1ccc(O)c(OC)c1`, the result was inactive.

Take `O=C(O)CCC(F)(C(F)(F)F)C(F)(F)F`: the result was inactive. For the molecule `COc1cc(OC)nc(NC(=O)NS(=O)(=O)c2ncccc2C(=O)N(C)C)n1`, the outcome was inactive.

For the molecule `CCOP(=S)(OCC)Oc1ccc(S(C)=O)cc1` (stereo unspecified), the outcome was inactive. Same read-out and setting: for `Oc1ccc(-c2ccccc2)cc1` the value was “inactive”; for `CCNc1nc(NC(C)(C)C)nc(SC)n1`, “inactive”. Still for that read-out and setting: to `COC(=O)c1sccc1S(=O)(=O)NC(=O)Nc1nc(C)nc(OC)n1` belongs “inactive”. As for `CCCCC(CC)CO[N+](=O)[O-]` (stereo unspecified), the outcome was inactive.

As for `COC[C@H](C)N(C(=O)CCl)c1c(C)csc1C`, the result was inactive. On the same count and under the same terms, for `CC1(C)Cc2cccc(O)c2O1` the value was “inactive”; for `O=Cc1cccc(Oc2ccccc2)c1`, “inactive”; for `CC(C)CCCCCCOC(=O)c1ccccc1C(=O)OCCCCCCC(C)C`, “inactive”. Turning to `C(=NC1CCCCC1)=NC1CCCCC1`, the AC50 was 8.8 µM (active). For the molecule `CCOC(=O)/C=C(C)/C=C/C[C@@H](C)CCCC(C)C`, the AC50 is 23.7 µM (active).

A word on the AC50: it is the midpoint of the concentration-response curve, whichever way the signal moves.
